Screening results deposited in PubChem by National Center for Advancing Translational Sciences (NCATS).
Only some compounds are listed: those with a hit (about 21% of all), similar ones and a draw of the others.
Shiga toxin inh – A qHTS for Small Molecule Inhibitors of Shiga Toxin; inhibition, % at 38.7 µM; hit rate 9.2% among 290,000; Vero cells, Shiga toxin protein synthesis inhibition reporter; in the data active = inhibition mostly above about 28%, no sharp cut-off; inactive = mostly below about 43%; note: 0% is about no effect
Pf growth 96h – Primary qHTS for delayed death inhibitors of the malarial parasite plastid, 96 hour incubation. P. falciparum luciferase reporter growth, 96 h. Potency, µM (series often up to 28.7 µM), without a hit: at the highest dose activity change, negative = inhibition, most hits filed as inhibitors. hit rate 6.9% among 320,000; note: potency is the fitted concentration of half-maximal effect; % is set by controls: 0 for no effect and ±100 for the full control effect
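Compounds incubated with erythrocytes infected by luciferase-expressing P. falciparum (2% hematocrit, 0.05% parasitemia final) for 96 hours, 37 C in 5% CO2. Growth inhibition scored as decreased luciferase luminescence.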
Pf growth 48h – Primary qHTS for delayed death inhibitors of the malarial parasite plastid, 48 hour incubation. Potency, µM (highest dose often 28.7 µM), without a hit: top-dose activity change, negative = inhibition, usual class: inhibitors. hit rate 5.9% among 310,000. P. falciparum luciferase growth in erythrocytes, 48 h; note: potency is the fitted concentration of half-maximal effect; % is set by controls: 0 for no effect and ±100 for the full control effect
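Luciferase-expressing P. falciparum in infected erythrocytes (2% hematocrit, 0.1% parasitemia final) in RPMI 1640/0.5% Albumax were exposed to compound for 48 hours at 37 C, 5% CO2; growth read as luminescence.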
CHX counter – Cycloheximide Counterscreen for Small Molecule Inhibitors of Shiga Toxin; cell reporter, cycloheximide protein synthesis inhibition counterscreen; max response, %; hit rate 12% among 300,000; AID 2314, 2010; in the data active = max response mostly above about 13%, no sharp cut-off; inactive = mostly below about 14%; note: read at 38.3 µM for the half of the compounds with a filed dose; 0% is about no effect
* marks the source's active call; other numbers are inactive results; i = inactive; ? = inconclusive; . = not tested or not shown; [ ] = another dose, or the depositor's remark. Unless noted, calls come from the whole dose curve; as a rule, active = well fitted inhibition curve with a large enough effect; inconclusive = small, poorly fitted or top-dose-only effect, or another doubt; inactive = no such curve, though single readings can be large or run the other way.

SMILES	Shiga toxin inh	Pf growth 96h	Pf growth 48h	CHX counter
CCCCc1cc(=O)oc2c(C)c(OCc3nn[nH]n3)ccc12	3	-18%	6%	1
COCCn1c(SCC(=O)Nc2ccccc2)nc2c1c(=O)[nH]c(=O)n2C	-17	33%	-20%	-2
COc1ccc(-c2ccc(SC)nn2)cc1	-5	i	i	-3
Cc1cc(C(=O)Cn2nc(C(=O)O)c3ccccc3c2=O)c(C)n1CC(F)(F)F	189*	71%	90%	36*
CCOc1ccc(S(=O)(=O)NC(C)C(=O)NCc2cccnc2)cc1 (stereo not drawn)	-5	5%	12%	-2
O=C(CCc1ccccc1O)N/N=C/c1ccc(Sc2cccc3cccnc23)o1	25	3.7µM*	.	7
Cc1cc(C)c(C)c(S(=O)(=O)NCC(=O)Nc2ccc(F)cc2)c1C	-7	-23%	-14%	-1
O=C(NCCOc1ccc(Cl)cc1)c1ccc2ccccc2n1	33	299%	18%	9.3*
CCC1CCCCN1C(=O)CCc1nnc(Cc2cc(OC)ccc2OC)o1 (stereo not drawn)	93*	-7%	-22%	54*
Cc1ccnc(NC(=O)CNC(=O)c2ccc(Br)o2)c1	.	52%	66%	.
COC(=O)C(CCSC)NC(=O)Cn1ncc2c(=O)oc3ccccc3c21 (stereo not drawn)	-17	12µM*	.	3
CC1Sc2ccc(S(=O)(=O)CCC(=O)N3CCc4ccccc43)cc2NC1=O (stereo not drawn)	-3	17µM*	-1%	-12
CC1(C)Cc2c(cnn2-c2ccccc2)C(NC(=O)c2ccoc2)C1 (stereo not drawn)	-17	?	10µM*	-1
O=C(O)c1ccc(N=Cc2c(O)[nH]c(=O)[nH]c2=O)cc1	14	25%	17%	1
Cc1cc(=O)oc(C)c1C(=O)Nc1ccc2nsnc2c1	-6	.	2%	1
O=C1/C(=C\c2ccc(O)c(O)c2)Oc2cc(O)ccc21	19	.	.	7
CCOc1cccc(C(=O)N2CCCCC2c2cccnc2)c1 (stereo not drawn)	6	53%	9.3µM*	3
O=C(Nc1ccc(Oc2ccc(NC(=O)Nc3ccccc3Cl)cc2)cc1)Nc1ccccc1Cl	34	1.5µM*	1.9µM*	34
COc1ccc(-c2sc(Nc3ccc(F)c(F)c3F)nc2CCC(=O)NN)cc1	100*	?	?	42*
CCOc1ccccc1OCCCC(=O)Nc1cccc(S(=O)(=O)N2CCOCC2)c1	.	?	13µM*	.
Cc1ccc(NC(=O)Cn2nnc3ccccc3c2=O)cc1	63	23%	96%	32*
O=C(NC(=S)Nc1ccccc1[N+](=O)[O-])c1ccccc1	96*	-10%	116%	45*
CCCn1ncc(/C=N/O)c1C	-4	18%	8%	-2
CC(=O)Nc1cccc(C(=O)/C=C/c2ccco2)c1	49*	?	?	43*
CC(C)(C)c1cnnn1-c1ccc(NC(=O)c2ccc(Br)o2)cc1	-25	261%	10µM*	-2
SMILES	Shiga toxin inh	Pf growth 96h	Pf growth 48h	CHX counter
O=C(N/C(=C\c1cccc(Br)c1)C(=O)N1CCOCC1)c1ccco1	24	45%	21%	-2
CCCn1c(N)c(C(=O)CSc2nnc(Cc3cccs3)n2C2CC2)c(=O)n(C)c1=O	.	4.1µM*	4.7µM*	.
COc1ccc(S(=O)(=O)N2CCOC23CCN(C(=O)c2c(F)cccc2Cl)CC3)cc1	11	?	?	-1
CCOC(=S)SSC(=S)OCC	.	-1%	-1%	.
Cc1cc(C(=O)N/N=C/c2c(C)nn(-c3ccccc3)c2C)c(C)o1	59*	?	?	42*
CN(C)c1ccc(C(=O)OCC(=O)c2cccs2)cc1	71*	9.3µM*	362%	45*
C/C(=N\NC(=O)c1ccccc1)c1cccc(Br)c1	124*	3%	58%	48*
COc1cc(/C=C2/C(=O)NC(=O)N(c3ccc(C)cc3)C2=O)cc(OC)c1OC	67*	3%	2%	27*
NNC(=O)c1sc(-c2ccccc2)cc1N	50*	16%	?	19*
CCN(CC)c1ccc(C=C2C(=O)OC3(CCCCC3)OC2=O)cc1	-5	13%	25%	8
Cn1nnnc1SCc1csc(C2C(C#N)=C(N)OC3=C2C(=O)CCC3)c1 (stereo not drawn)	-9	?	-11%	-8
Cc1ccc(NC(=O)Cn2c(/C=C/c3ccccc3)nc3ccccc32)cc1C	19	-84%	?	18*
Cc1cc(=O)oc2c(C)c(OCC(=O)Nc3cccnc3)ccc12	41*	-24%	?	31*
Cc1nnc(SCC(=O)Nc2ccccc2F)n1-c1ccc(F)cc1	-13	0%	-8%[0.00184 µM]	-5
COc1ccc(Cl)cc1NC(=O)CSc1nnc(CNC(=O)c2ccco2)o1	24	?	10%	0
CC(OC(=O)c1ccc(S(=O)(=O)NCc2ccco2)cc1)C(=O)Nc1ncc(Cl)cc1Cl (stereo not drawn)	-3	24%	-2%	12
CCc1ccc(N(C(=O)C(F)(F)F)C(C(=O)NC2CCCCC2)c2ccncc2)cc1 (stereo not drawn)	-1	2.6µM*	13µM*	-2
Cn1c(CC(=O)NNC(=O)c2cccnc2)nc2ccccc21	.	6%	1%	.
CCN(Cc1ccccc1)C(=O)CSc1nc(C)cc(C)c1C#N	-14	10µM*	?	-5
Cc1cc(NC(=O)c2ccccc2)cc(NC(=O)c2ccccc2)c1C	.	-17%	59%	1
CCN1C(=O)C(=O)N(Cc2ccc(OC)c(F)c2)C1=O	1	20%	15%	-3
C(=N\n1c2ccccc2c2ccccc21)/c1ccccc1	-5	-6%	45%	1
C=CCn1c(O)c2ccc(C(=O)N=NC(=O)COc3ccc(OC)cc3)cc2c1O	-3	34%	23%	1
NC(=O)Cc1ccc(Nc2nnc(-c3ccc(O)cc3)c3ccccc23)cc1	-1	?	-4%	-1
O=C(CNC(=O)c1ccc(F)cc1)N/N=C/c1cc(Br)ccc1OC(=O)/C=C/c1ccco1	1	?	13µM*	-2
SMILES	Shiga toxin inh	Pf growth 96h	Pf growth 48h	CHX counter
O=C(CCCl)N1CCN(c2nc(-c3ccccc3)cs2)CC1	69*	?	22%	33*
COc1cc(NC(=O)CCc2c(C)[nH]c(=O)c(C#N)c2C)cc(OC)c1	-10	-3%	9%	-6
Cc1ccc(NC(=O)CCNS(=O)(=O)c2cccs2)cc1F	70*	-7%	58%	26*
COc1ccc(-c2nn(-c3ccccc3)cc2C(=O)Nc2nccs2)cc1	-13	13%	?	-3
COc1ccc(C(=O)Nc2cc(C(F)(F)F)ccc2-n2cncn2)cc1	-16	?	.	-3
O=C(CN1C(=O)NC2(CCCCCC2)C1=O)c1ccc2c(c1)OCCO2	118*	8.3µM*	105%	36*
